Measured values from PubChem BioAssay (NCI).
Compounds without any hit were thinned out: in the full panel of roughly 83,000, 20% have a hit.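 Step 1: grow cells in 96-well plates. Step 2: add test compound at a single concentration. Step 3: incubate 48 h. Step 4: record percent growth.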 Values without a mark were called inactive. Activity calls are given as the source filed them. How the source made its calls: active means growth percent below 10; inactive means the rest.

Experiments:
Test in all cases: NCI-60 one-dose screen, 48 h (100 = growth as untreated, 0 = no growth, -100 = all killed)
Conditions in all cases: 10 µM
786-0 renal = system: 786-0 renal
MALME-3M melanoma = system: MALME-3M melanoma
MDA-MB-231 breast = system: MDA-MB-231 breast
SF-268 CNS = system: SF-268 CNS
SF-295 CNS = system: SF-295 CNS
UACC-257 melanoma = system: UACC-257 melanoma
UACC-62 melanoma = system: UACC-62 melanoma
SK-MEL-28 melanoma = system: SK-MEL-28 melanoma
SK-MEL-2 melanoma = system: SK-MEL-2 melanoma
EKVX NSCLC = system: EKVX NSCLC
SN12C renal = system: SN12C renal
UO-31 renal = system: UO-31 renal
TK-10 renal = system: TK-10 renal
CAKI-1 renal = system: CAKI-1 renal
A498 renal = system: A498 renal
OVCAR-8 ovarian = system: OVCAR-8 ovarian
OVCAR-5 ovarian = system: OVCAR-5 ovarian
IGROV1 ovarian = system: IGROV1 ovarian
OVCAR-3 ovarian = system: OVCAR-3 ovarian
HS 578T breast = system: HS 578T breast

| SMILES | growth (786-0 renal) | growth (MALME-3M melanoma) | growth (MDA-MB-231 breast) | growth (SF-268 CNS) | growth (SF-295 CNS) | growth (UACC-257 melanoma) | growth (UACC-62 melanoma) | growth (SK-MEL-28 melanoma) | growth (SK-MEL-2 melanoma) | growth (EKVX NSCLC) | growth (SN12C renal) | growth (UO-31 renal) | growth (TK-10 renal) | growth (CAKI-1 renal) | growth (A498 renal) | growth (OVCAR-8 ovarian) | growth (OVCAR-5 ovarian) | growth (IGROV1 ovarian) | growth (OVCAR-3 ovarian) | growth (HS 578T breast) |
| --- | --- | --- | --- | --- | --- | --- | --- | --- | --- | --- | --- | --- | --- | --- | --- | --- | --- | --- | --- | --- |
| Cc1ccc2sc3c(c2c1)Oc1nc[nH]c(=O)c1C3c1cccc(F)c1 (stereo not given) | 102% | 98.7% | 91.1% | 104% | 109% | 101% | 74.5% | 110% | 102% | 87.9% | 89.5% | 66.3% | 154% | 83.2% | 129% | 107% | 108% | 89.2% | 114% | 94.4% |
| COc1cc2oc(-c3cccc(C(=O)Nc4ccc(Cl)cc4)c3)cc(=O)c2c(OCCNC(=O)[C@@H](N)CO)c1OC | 48.4% | -56.9% (active) | 3.78% (active) | 69.9% | 99.4% | -67.8% (active) | 38.8% | -74.9% (active) | 78.5% | 54.7% | 43.9% | 91.1% | 138% | 45.9% | 177% | 26.3% | 60.9% | 57.9% | 89.5% | 53.8% |
| Cc1ccc2c(c1)C(=O)/C(=C/c1c[nH]c3ccccc13)S2 | 63.9% | 91.9% | 59.7% | 44.9% | 73.2% | 72.4% | 54.4% | 65.2% | 99.7% | 50.8% | 51.2% | 40.4% | 105% | 37.1% | 127% | 55.3% | 87% | 59.8% | 42.7% | 55.6% |
| O=C(CSc1nc2ccccc2c(=O)n1-c1ccc(Cl)cc1)Nc1ccc(-c2nc3ccc([N+](=O)[O-])cc3[nH]2)cc1 | 53.7% | 21.7% | 42.7% | 38.4% | 23.7% | 36% | 36.9% | 21.1% | 34.4% | 35.9% | 42.9% | 74.3% | 89.9% | 40.8% | 81.7% | -87.5% (active) | 92.6% | 64.2% | 19.4% | 11.8% |
| Cn1cc(-c2nnc(N)nc2-c2c[nH]c3ccccc23)c2cc(Br)cnc21 | 40.1% | 45.9% | 54.8% | 57.4% | 37.2% | 73% | 24.3% | 49.2% | 46.2% | 46.6% | 56.1% | 24.7% | 61.4% | 24.3% | 81.9% | 62% | 94.3% | 35.6% | 65.1% | 77.3% |
| O=C(Nc1ccc(OCc2ccc(F)cc2)cc1)Nc1ccc(Cl)c(C(F)(F)F)c1 | 13.5% | -10.2% (active) | 6.32% (active) | 39% | -30.4% (active) | -1.33% (active) | 6.53% (active) | 31.4% | -34.7% (active) | 8.3% (active) | 21.9% | 7.5% (active) | 20.2% | 2.77% (active) | -9.28% (active) | 12.8% | 31.9% | 43.6% | 34.5% | 24% |
| Cc1ccc(COc2ccc(NC(=O)Nc3ccc(Cl)c(C(F)(F)F)c3)cc2)cc1 | 89.4% | 75.5% | 90.2% | 86.2% | 67.7% | 76.1% | 60.5% | 93.6% | 85.3% | 63.1% | 81.1% | 63.5% | 77.9% | 61.7% | 82.6% | 80.4% | 85% | 79.2% | 68.7% | 86.7% |
